# Data taken from PubChem BioAssay AID2284089 (EPA ToxCast).
# Calls of active or inactive are those of the source. The calls were made as follows: active = hit-call score of the fitted dose curve at least 0.9, where 1 is the maximum; inactive = score below 0.9.
# Target: Cytochrome P450 2C19 (Homo sapiens) (UniProt P33261)
# Assay: ERF_FR_ADME_hCYP2C19_CEC: Eurofins (ERF) CYP450-related Enzyme Activity (ADME) Assay for CYP2C19 Inhibition Assay, CEC Subtrate
# Description: ERF_FR_ADME_hCYP2C19_CEC is a biochemical, single-readout assay that uses extracted gene-proteins in a cell-free assay. Measurements were taken 0.83 hour after chemical dosing in a 96-well plate. See CYP2C19 inhibition (recombinant, CEC substrate).ERF_FR_ADME_hCYP2C19_CEC is an assay component calculated from the ERF_FR_ADME_hCYP2C19_CEC assay. It is designed to measure enzyme activity using a type of enzyme reporter as detected by fluorescence intensity of HFC with fluorimetry technology.Data from the assay component ERF_FR_ADME_hCYP2C19_CEC was analyzed at the assay endpoint, ERF_FR_ADME_hCYP2C19_CEC, in the positive analysis fitting direction relative to acetonitrile as the negative control and baseline of activity. Using a type of enzyme reporter, loss-of-signal activity can be used to understand changes in enzymatic activity as they relate to gene CYP2C19. To generalize the intended target to other relatable targets, this assay endpoint is annotated to the cyp intended target family, where the subfamily is steroidogenesis-related.
# Assay is performed with 1 compound concentration(s) and each concentration tested using 2 replicate
# Chain of Cytochrome P450 2C19 (Homo sapiens) (P33261 whole entry, looked up): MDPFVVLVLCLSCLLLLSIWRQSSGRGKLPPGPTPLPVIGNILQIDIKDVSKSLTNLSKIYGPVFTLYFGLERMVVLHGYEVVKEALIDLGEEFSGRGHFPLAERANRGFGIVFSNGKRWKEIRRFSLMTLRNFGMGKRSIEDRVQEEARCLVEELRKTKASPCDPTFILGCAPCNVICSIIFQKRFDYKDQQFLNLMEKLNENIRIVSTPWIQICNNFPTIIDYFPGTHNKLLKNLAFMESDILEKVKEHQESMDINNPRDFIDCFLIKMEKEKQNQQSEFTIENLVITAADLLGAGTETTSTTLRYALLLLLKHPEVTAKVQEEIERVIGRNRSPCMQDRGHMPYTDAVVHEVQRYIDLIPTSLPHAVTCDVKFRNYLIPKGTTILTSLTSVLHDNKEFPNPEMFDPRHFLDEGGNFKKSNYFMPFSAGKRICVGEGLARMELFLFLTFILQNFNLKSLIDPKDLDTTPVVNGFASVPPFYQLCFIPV
row,SMILES,AC50
1,O=C(/C=C/c1ccc(O)cc1)CC(=O)/C=C/c1ccc(O)cc1,1470 nM (active)
